PubChem BioAssay (NCATS)
Records with an inconclusive call do not appear. Unmarked numbers belong to inactive results. The source made the active and inactive calls. Calls come from the whole dose curve; as a rule, active = well fitted inhibition curve with a large enough effect; inconclusive = small, poorly fitted or top-dose-only effect; inactive = no such curve, though single readings can be large or run the other way.

These compounds were tested against RecQ-like DNA helicase BLM (Homo sapiens) (UniProt P54132) (assay: qHTS Validation Assay for Inhibitors of Bloom's syndrome helicase (BLM) (AID 2364)). Conditions: BLM helicase DNA unwinding, fluorescence, in vitro; series mostly up to 57.1 µM; activity change, negative = inhibition: at the top concentration.
Excerpt: Survival of cells and the faithful propagation of the genome depend on elaborate mechanisms of detecting and repairing DNA damage. Treatment of advanced cancer relies on radiation therapy or chemotherapy, which kill cancer cells by causing extensive DNA damage. It is often found, that cancer cells develop resistance to therapy through enhanced activity of DNA repair functions; this has led to an increased interest in developing drugs that interfere with DNA repair, which could sensitize cancer cells to conventional therapy.
This validation qHTS assay pertains to human BLM, which is important in resolving abnormal DNA structures formed during replication or homologous recombination. Shutting down the expression of BLM leads to chromosomal instability and higher radiation sensitivity in cultured cells.
The validation assay was a fluorescence quenching based kinetic qHTS for BLM Helicase DNA unwinding. The activity was measured as ATP-dependent separation of a 20-bp DNA duplex extended by 30-nt single-stranded tails (forked duplex). The forked DNA substrate was tagged with rhodamine fluorophore (carboxytetramethyl rhodamine, TAMRA) and BHQ-2 (Black Hole Quencher 2) dark quencher. Strand separation results in an increase in the fluorescence of TAMRA (excitation 525 nm, emission 598 nm). This substrate construct operates in a red-shifted region where very few compound library members have been noted to fluoresce (PubChem AIDs 593 and 594). An additional feature of the assay is the inclusion of 2.5 ug/ml poly (dIdC), to reduce interference by compounds such as DNA intercalators, a major source of false inhibitors.
Ian Hickson, University of Oxford
Opher Gileadi, Structural Genomics Consortium, University of Oxford
Screening Center PI: Austin, C.P.
Screening Center: NIH Chemical Genomics Center [NCGC]
Three uL of reaction buffer (25 mM Tris-HCl (pH 8.0), 5 mM NaCl, 2 mM MgCl2, 1mM DTT, 0.01% Tween- 20, and 2.5 ug/ml poly(dI-dC), including enzyme (50 nM BLM), were dispensed into a 1536-well Greiner black assay plate via solenoid-valve based nanoliter dispensers. Compounds (23 nl each in columns 5-48) and control (23 nl each in column 2 as dose-response) were transferred via a Kalypsys pintool equipped with a 1536-pin array. The plates were incubated for 15 min at room temperature, and then 1 ul of substrates (200 nM DNA and 2 mM ATP, final concentrations) was added to start the reaction. The plate was transferred into a ViewLux high-throughput CCD imager where the reaction progress was measured in a discontinuous kinetic mode (two reads spaced 2 hours apart, with intermediate room temperature incubation of the covered assay plate) by using standard red-fluorescence optics (excitation filter 525 nm, emission filter 598 nm). Enzyme-free and vehicle (DMSO) controls were included for signal normalization.
Potency is the fitted concentration of half-maximal effect.

Chain of RecQ-like DNA helicase BLM (Homo sapiens) (P54132 whole entry, looked up): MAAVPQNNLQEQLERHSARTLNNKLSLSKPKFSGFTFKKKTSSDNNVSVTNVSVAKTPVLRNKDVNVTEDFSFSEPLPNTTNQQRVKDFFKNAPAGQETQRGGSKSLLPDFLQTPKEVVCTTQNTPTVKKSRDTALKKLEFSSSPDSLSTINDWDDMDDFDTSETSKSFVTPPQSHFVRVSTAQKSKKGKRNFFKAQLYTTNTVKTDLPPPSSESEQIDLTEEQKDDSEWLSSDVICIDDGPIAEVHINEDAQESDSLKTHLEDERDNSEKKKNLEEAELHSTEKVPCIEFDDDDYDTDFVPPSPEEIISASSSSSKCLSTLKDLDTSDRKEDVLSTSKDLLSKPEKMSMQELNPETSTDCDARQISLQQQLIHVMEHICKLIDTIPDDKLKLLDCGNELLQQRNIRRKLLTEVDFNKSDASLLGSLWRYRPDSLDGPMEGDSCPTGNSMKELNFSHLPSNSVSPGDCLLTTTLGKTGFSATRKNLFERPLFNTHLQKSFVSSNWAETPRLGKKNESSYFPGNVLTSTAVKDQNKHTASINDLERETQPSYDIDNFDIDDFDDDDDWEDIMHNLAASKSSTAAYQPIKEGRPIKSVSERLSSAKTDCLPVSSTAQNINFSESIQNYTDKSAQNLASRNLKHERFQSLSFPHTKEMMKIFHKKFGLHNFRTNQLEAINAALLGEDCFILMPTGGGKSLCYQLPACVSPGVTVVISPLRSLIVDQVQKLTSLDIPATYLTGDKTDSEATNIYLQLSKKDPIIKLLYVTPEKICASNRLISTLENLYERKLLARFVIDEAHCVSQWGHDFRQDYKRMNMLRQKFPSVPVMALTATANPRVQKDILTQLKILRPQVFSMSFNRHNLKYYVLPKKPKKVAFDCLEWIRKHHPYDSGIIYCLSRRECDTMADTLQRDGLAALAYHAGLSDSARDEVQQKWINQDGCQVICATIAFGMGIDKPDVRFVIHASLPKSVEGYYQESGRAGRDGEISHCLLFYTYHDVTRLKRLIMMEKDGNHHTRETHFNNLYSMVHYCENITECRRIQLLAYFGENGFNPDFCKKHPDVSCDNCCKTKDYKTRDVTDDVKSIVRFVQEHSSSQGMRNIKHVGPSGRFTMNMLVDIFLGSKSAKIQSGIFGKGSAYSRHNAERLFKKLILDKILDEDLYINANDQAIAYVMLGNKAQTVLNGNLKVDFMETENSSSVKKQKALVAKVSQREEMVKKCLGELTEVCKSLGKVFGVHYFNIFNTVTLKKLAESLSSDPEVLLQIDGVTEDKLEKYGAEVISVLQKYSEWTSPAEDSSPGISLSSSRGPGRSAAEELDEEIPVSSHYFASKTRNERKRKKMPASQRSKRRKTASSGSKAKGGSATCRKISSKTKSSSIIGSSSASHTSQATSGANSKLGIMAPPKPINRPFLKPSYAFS

Structure (SMILES) | activity change, negative = inhibition | Potency
O=C(CCc1ccc(O)cc1)c1c(O)cc(O)cc1O | -10.1% | 
Cc1c(OCC(F)(F)F)ccnc1CS(=O)c1nc2ccccc2[nH]1 (stereo unspecified) | -10.7% | 
NC(=NCc1ccccc1)NC(=O)c1nc(Cl)c(N)nc1N | 81.7% | 
COc1cc2nc(N3CCN(C(=O)C4CCCO4)CC3)nc(N)c2cc1OC (stereo unspecified) | 10.7% | 
CC(C)c1ccc2c(c1)c(SC(C)(C)C)c(CC(C)(C)C(=O)O)n2Cc1ccc(Cl)cc1 |  | 28.2 µM (active)
COc1ccc2cc([C@H](C)C(=O)O)ccc2c1 | -7.87% | 
O=C(NCC1CCCCN1)c1cc(OCC(F)(F)F)ccc1OCC(F)(F)F (stereo unspecified) | -7.14% | 
C[C@@H](N)C1CCC(C(=O)Nc2ccncc2)CC1 (stereo partly specified) | -12.2% | 
O=c1ccc2ccc(O)c(O)c2o1 | -7.77% | 
O=c1c(O)c(-c2cc(O)c(O)c(O)c2)oc2cc(O)cc(O)c12 |  | 14.1 µM (active)
NCCCCNCCCN | 32.7% | 
O=C(O)c1cccnc1Nc1cccc(C(F)(F)F)c1 | -10.6% | 
Cc1nc2n(c(=O)c1CCN1CCC(c3noc4cc(F)ccc34)CC1)CCCC2 | -5.28% | 
CCN(CC)C(=S)SSC(=S)N(CC)CC | -9.08% | 
O=C1c2ccccc2-c2n[nH]c3cccc1c23 | -7.97% | 
CC1(C)NC(=O)N(c2ccc([N+](=O)[O-])c(C(F)(F)F)c2)C1=O | -8.62% | 
